Screening data from PubChem.
The full list was thinned out, with hits kept by preference.
DUSP3 inh – inhibitors of human VHR1 phosphatase (DUSP3); recombinant VHR phosphatase, colorimetric substrate read-out; 50,000 tested, 0.7% active; inhibition, % at 20 µM; in the data active = inhibition above about 60%
Target sequence (P51452 whole entry, looked up): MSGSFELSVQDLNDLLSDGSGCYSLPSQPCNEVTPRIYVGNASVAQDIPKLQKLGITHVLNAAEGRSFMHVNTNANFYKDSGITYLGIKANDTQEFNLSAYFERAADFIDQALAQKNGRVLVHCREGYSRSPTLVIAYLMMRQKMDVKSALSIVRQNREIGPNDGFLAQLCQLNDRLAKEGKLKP
Active calls of the source: *.

SMILES	DUSP3 inh
CC(C)NC(=O)C(=O)Nc1ccc2c(c1)OCCO2	-20
COc1ccc(/C=C2/C(C)=C(C#N)c3nc(N)c(C#N)c(C)c32)c(OC)c1	2
CCOc1ccc(N2C(=O)CC(N3CCCCC3)C2=O)cc1 (centres undefined)	102*
Cc1ccc([N+](=O)[O-])cc1-c1ccc(/C=C2/C(=O)NC(=O)N(c3ccccc3)C2=O)o1	43
Cc1ccc(Cl)cc1NC(=O)C(=O)NN=C1CCN(C)CC1	19
COc1cc(C2Nc3ccccc3NC3=C2C(=O)CC(c2ccc(Cl)cc2)C3)cc(Br)c1O (centres undefined)	-3
O=C1CC(=O)N(c2ccc(Cl)c(Cl)c2)C(=S)N1	73*
COc1ccc(C2C3C(=O)N(c4ccccc4)C(=O)C3N3CCCN23)cc1 (centres undefined)	89*
Cc1ccc(NC(=O)c2ccc(CN(c3ccccc3)S(C)(=O)=O)cc2)cc1Cl	-36
CCOc1cc(/C=N\n2cnnc2)ccc1OCCOCCOc1ccc(C)cc1	-7
CC1=C(C(=O)OC(C)C)C(c2ccc(F)c(Br)c2)CC(=O)N1 (centres undefined)	118*
O=C(Nc1ccccc1)c1ccc(CN2CCN(Cc3ccccc3)CC2)cc1	4
O=S(=O)(c1ccc(Cl)cc1)N1C(=S)SCC1c1ccccc1 (centres undefined)	2
COc1ccc(-c2ccc(/C=C3/C(=O)NC(=O)N(c4ccc(C)cc4)C3=O)o2)c([N+](=O)[O-])c1	11
COc1c(Cl)cc(C(=O)Nc2cccc(-c3nc4ncccc4o3)c2)cc1Cl	24
CCOC(=O)c1[nH]nc2c1C(=O)N(c1ccc(OC)c(Br)c1)C2=O	4
CC(C)CNC(=O)C1CN(S(=O)(=O)c2ccccc2)CCN1S(=O)(=O)c1ccccc1 (centres undefined)	1
O=C(CCN1C(=O)c2ccccc2C1=O)NCc1ccncc1	-18
C#CCOc1ccc(/C=C2\C(=O)NC(=O)N(c3cc(C)cc(C)c3)C2=O)cc1OCC	52
CC1=NN(C(=O)c2ccccc2)C(O)(c2ccccc2)C1 (centres undefined)	-6
CCOC(=O)c1c(NC(=O)c2cccc(OC)c2)sc(C(=O)Nc2ccccc2F)c1C	115*
CCC1=NN2C(=N)/C(=C/c3ccc(-c4cc(Cl)ccc4Cl)o3)C(=O)N=C2S1	0
CCCCn1c(O)c(C2=c3ccccc3=NC2=O)sc1=S	-8
CN(C)c1ccc(/C=N/S(=O)(=O)CCc2ccccc2)cc1	-3
CCC1=NN2C(=N)/C(=C/c3ccc(OCc4ccc(Br)cc4)c(OC)c3)C(=O)N=C2S1	6
SMILES	DUSP3 inh
N#Cc1c(N)sc2c1CCN(Cc1ccccc1)C2	102*
COC(=O)C1=C(C)NC(=O)NC1c1ccc(SC)cc1 (centres undefined)	2
Cn1c(-c2nc3ccccc3n2C)nc2ccccc21	-7
COc1ccc(N2C(=O)/C(=C/c3ccc(I)o3)C(=O)NC2=S)cc1	92*
Cc1cc(C)c2oc(-c3ccc(NC(=O)c4cccc([N+](=O)[O-])c4C)cc3)nc2c1	15
O=C1c2ccccc2C(=O)N1CC(O)Cn1c2ccccc2c2ccccc21 (centres undefined)	-4
COc1ccc(C(N)=O)cc1NC(=O)c1cc(C(F)(F)F)cc(C(F)(F)F)c1	-5
O=C1C=C(NCc2ccc(F)cc2)CC(c2ccccc2)C1 (centres undefined)	-1
O=C(COc1ccc(-c2ccccc2)cc1)N/N=C/c1ccncc1	-11
Cc1ccc2c(c1)NC(c1ccc(F)cc1)C1=C(CC(c3ccccc3)CC1=O)N2 (centres undefined)	-28
COc1ccc(N2C(=O)NC(=O)/C(=C/c3cn(CCOc4ccccc4OC)c4ccccc34)C2=O)cc1	-15
N/C(=N\S(=O)(=O)Cc1ccccc1)Nc1nc2ccccc2o1	8
O=C1CC(c2ccccc2)CC2=C1C(c1ccc(Cl)c(Cl)c1)Nc1ccccc1N2 (centres undefined)	-17
NNC(=O)c1ccc(NS(=O)(=O)c2ccccc2)cc1	0
O=C(COc1ccc([N+](=O)[O-])cc1)Nc1ccc(OC(F)(F)F)cc1	0
O=C1CC(c2ccc3c(c2)OCO3)CC2=C1C(c1ccc(-c3ccccc3)cc1)Nc1ccccc1N2 (centres undefined)	115*
CCOC(=O)/C=C1/NC2(CCCC2)Cc2cc(OC)c(OC)cc21	0
CCc1c(C)sc(NC(=O)CCc2ccccc2)c1C(N)=O	-6
Nc1cccc(-c2cc(C(=O)O)c3ccccc3n2)c1	0
CCOc1ccc(NC(=O)c2ccc(C(=O)c3ccccc3)cc2)c([N+](=O)[O-])c1	-4
CC1=C(C(=O)OC(C)C)C(c2cccc(Br)c2)NC(=O)N1 (centres undefined)	-14
C=CCN1C(=O)/C(=C\c2cccc(OS(=O)(=O)c3ccc(C)cc3)c2)SC1=S	-10
O=[N+]([O-])c1cccc(N/C(=N/S(=O)(=O)c2ccc(Cl)cc2)c2ccccc2)c1	-14
O=C1NN(c2ccc(Cl)c(Cl)c2)C(=O)/C1=C/c1ccc(Cl)c([N+](=O)[O-])c1	83*
O=C(CCc1ccccc1)NNC(=S)Nc1ccccc1	35
SMILES	DUSP3 inh
O=C(O)CN1C(=O)/C(=C\c2ccc(-c3ccccc3Cl)o2)SC1=S	83*
O=C1NC(=S)N(c2cccc(Br)c2)C(=O)/C1=C/c1ccc(-c2ccccc2C(=O)O)o1	80*
Cc1onc(-c2ccccc2)c1C(=O)Nc1ccc(Cl)cc1Cl	-5
CCC1=NN2C(=N)/C(=C/c3ccc(-c4ccccc4[N+](=O)[O-])o3)C(=O)N=C2S1	-3
COc1ccc(C2CC(=O)C3=C(C2)Nc2ccccc2NC3c2ccncc2)cc1OC (centres undefined)	7
CCOc1ccc2nc(SCC(C)=O)sc2c1	-2
O=C1NC(=O)N(c2cccc(Br)c2)C(=O)/C1=C/c1ccc(-c2ccccc2C(=O)O)o1	0
COc1ccc(N2C(=O)/C(=C/c3ccc(-c4cc(C(=O)O)ccc4Cl)o3)C(=O)NC2=S)cc1	-8
O=C1CC(=O)N(c2ccc3ccccc3c2)C(=S)N1	83
CCN(Cc1ccccc1)C(=O)c1ccc(Cl)c([N+](=O)[O-])c1	4
COc1ccc(/C=C2/C(=O)NC(=O)N(c3ccc(C(C)C)cc3)C2=O)cc1O	13
COc1cccc(N2C(=O)NC(=O)/C(=C/C=C/c3ccccc3[N+](=O)[O-])C2=O)c1	21
O=C(NCc1ccccc1)c1ccc(S(=O)(=O)c2ccccc2)cc1	1
O=C1NC(=O)N(c2ccccc2)C(=O)/C1=C/c1ccc(-c2ccccc2C(=O)O)o1	8
O=C1C2C3C=CC(C2C(=O)N1C1CCCCC1)C1C(=O)N(C2CCCCC2)C(=O)C31 (centres undefined)	106*
CCCC1=NN2C(=N)/C(=C/c3ccc(-c4ccc([N+](=O)[O-])cc4Br)o3)C(=O)N=C2S1	111*
CCCCOc1cc2oc(=O)cc(C)c2cc1OCCCC	-28
O=C(COc1cc2oc(=O)c3c(c2cc1Cl)CCC3)c1ccc(Cl)cc1	-8
COc1ccc(CC(=O)Nc2cccc(-c3nc4ccccc4s3)c2)cc1OC	0
CCCOC(=O)c1ccc(NC(=O)CCC)cc1	111*
COc1cccc(/C=C2/C(=O)NC(=O)N(c3ccc(C(C)C)cc3)C2=O)c1O	89*
COc1ccc(OC)c(NC(=O)CN(c2ccccc2)S(=O)(=O)c2ccccc2[N+](=O)[O-])c1	-12
O=C(Cn1cc(/C=C2\SC(=O)NC2=O)c2ccccc21)Nc1ccccc1	4
O=C(Nc1ccc(Br)cc1)C1C2C3CCC(C3)C12 (centres undefined)	-9
